Measurements reported in PubChem BioAssay AID686978 (National Center for Advancing Translational Sciences (NCATS), 2013).
About 64,000 (15%) of roughly 420,000 compounds were called active. Another 27% or so got no clear call; they are omitted. Calls follow the shape of the dose curve; as a rule, active = well fitted inhibition curve with a large enough effect; inconclusive = small, poorly fitted or top-dose-only effect; inactive = flat fitted curve, though single readings scatter. The list is a sample of the results.

Test: qHTS for Inhibitors of human tyrosyl-DNA phosphodiesterase 1 (TDP1): qHTS in cells in absence of CPT; also: nearly all actives have a fitted effect of over 55% in size
Conditions: DT40 Tdp1-/- hTDP1 cells, no CPT, ATP luminescence, 48 h; activity change, negative = growth inhibition: at 46.2 µM (top of the series)
Outline: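 A cellular qHTS used chicken DT40 cells lacking endogenous Tdp1 but carrying stably transfected human TDP1. Compounds were applied without camptothecin, and cell growth kinetics were judged by ATP-dependent luminescence after ≥48 hr.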
% is scaled to controls: 0 for no effect and ±100 for the full control effect; potency is read from the fitted curve at half-maximal effect.

| Compound | activity change, negative = growth inhibition | Potency |
| --- | --- | --- |
| CCc1nn(CC(=O)Nc2cccc(C)c2C)c(=O)c2cc3sccc3n12 | -9.08% (inactive) |  |
| O=C(NC1CC1)C1CCCN(C(=O)NC2CCCCC2)C1 (stereo not drawn) | 11.4% (inactive) |  |
| O=C(CN1CCN(S(=O)(=O)c2cccc(Cl)c2)CC1)N1CCCCC1 | 1.53% (inactive) |  |
| COc1ccc(Cl)cc1C(=O)NNC(=S)NC(=O)/C=C/c1ccco1 |  | 23.1 µM (active) |
| O=C(CC1SC(N2CCOCC2)=NC1=O)Nc1ccccc1F (stereo not drawn) | -6.39% (inactive) |  |
| C/C(Cc1ccccc1)=N\NC(=O)CNC(=O)c1ccc2c(c1)OCCO2 | -18% (inactive) |  |
| CCOCCC(=O)Nc1ccc2c(c1)c(=O)n(C)n2-c1ccc2ccccc2c1 |  | 5.8 µM (active) |
| Cc1onc(C(=O)Nc2ccc3c(c2)OCO3)c1[N+](=O)[O-] | -0.294% (inactive) |  |
| C=CCn1c(SCC(=O)/C(C#N)=C(\C)N)nc2sc(C)c(C)c2c1=O | -16.5% (inactive) |  |
| CC(=O)N1CCC2(CCCN(c3ncccn3)C2)CC1 | 5.85% (inactive) |  |
| COC(=O)C1=NNC2(c3ccc(C)cc3)C(=O)N(c3cccc(C)c3C)C(=O)C12 (stereo not drawn) | 0.864% (inactive) |  |
| CSc1ccc(CCNC(=O)C2CCN(c3nnc(-n4cccc4)s3)CC2)cc1 | -17% (inactive) |  |
| Cc1ccn2c(-c3csc(Nc4ccc(C(=O)O)cc4)n3)c(C)nc2c1 | -20.6% (inactive) |  |
| COc1cccc(CNC(=O)c2ccc3c(Cl)c4c(nc3c2)CCCC4)c1 |  | 23.1 µM (active) |
| O=C(NCCc1ccc(Cl)cc1)C1CCCN1C(=O)NCc1ccccc1 (stereo not drawn) | -2.47% (inactive) |  |
| COc1cccc(CNC(=O)c2ccc3c(c2)sc2nc(-c4cccc(OC)c4)cn23)c1 |  | 4.11 µM (active) |
| O=C(Cn1nnc(N2CCCCC2)n1)c1ccc(Cl)c(Cl)c1 | -10.8% (inactive) |  |
| NC(=O)COC(=O)c1sc2cc(F)ccc2c1Cl | 14.2% (inactive) |  |
| O=C(Nc1cccc(NC(=O)c2ccccc2[N+](=O)[O-])c1)c1ccccc1Cl | -14.8% (inactive) |  |
| Cc1cc(C)c2c(NC(=O)C3CC3)nn(C)c2n1 | 13.9% (inactive) |  |
| CN(C(=O)c1ccc2c(c1)N(Cc1cccc(Cl)c1)C(=O)c1ccccc1S2=O)C1CCCCC1 (stereo not drawn) |  | 23.1 µM (active) |
| COc1ccc(C(=O)Nc2ccc(NC(=O)C(C)C)nc2)cc1 | -7.31% (inactive) |  |
| COc1ccc2oc(=O)c(-c3cn4c(n3)sc3cc(OC)ccc34)cc2c1 | -13.4% (inactive) |  |

| Compound | activity change, negative = growth inhibition | Potency |
| --- | --- | --- |
| COc1ccc(S(=O)(=O)Nc2c(C)n(C)n(-c3ccccc3)c2=O)cc1 | -0.229% (inactive) |  |
| O=C(COC(=O)c1n[nH]c2ccccc12)NCc1ccccc1 | -3.5% (inactive) |  |
| Cc1cc(C)n(S(=O)(=O)c2cccc([N+](=O)[O-])c2)n1 | -14.9% (inactive) |  |
| COc1ccccc1NC(=S)NC(=O)C(C)C | -4.21% (inactive) |  |
| COc1cc(C)c(CN2CCc3nnc(C(C)NC(=O)c4cccnc4)n3CC2)cc1C (stereo not drawn) | -1.75% (inactive) |  |
| COc1ccccc1CNC(=O)C1CCN(C(=O)[C@@H]2Cc3ccccc3CN2)CC1 | 5.32% (inactive) |  |
| CCOC(=O)c1cc2c(nc1NC(=S)Nc1ccccc1)CC(C)(CC)OC2 (stereo not drawn) | 4.78% (inactive) |  |
| CN(CC(=O)Nc1ccccc1Cl)C(=O)c1ccccc1SCC(=O)N1CCCC1 | -16.5% (inactive) |  |
| Cc1cc(F)ccc1NC1(c2ccccc2)C(=O)c2ccccc2C1=O | -0.108% (inactive) |  |
| COc1cc(Cl)c(S(=O)(=O)n2cnc(C)c2)cc1Cl | -1.08% (inactive) |  |
| O=C(CNC(=O)c1ccccc1)NCC(=O)OCc1ccc(Cl)cc1 | -13.1% (inactive) |  |
| CCOC(=O)N1CCC(Nc2c(NCCCN3CCN(c4ccc(OC)cc4)CC3)c(=O)c2=O)CC1 | 6.14% (inactive) |  |
| CCNC(=O)N1CCCC(C(=O)c2ccc(-c3ccccc3)cc2)C1 (stereo not drawn) |  | 9.2 µM (active) |
| CS(=O)(=O)N1CCc2cc(C(=O)Nc3ccccc3Br)ccc21 | 6.47% (inactive) |  |
| COCC1CCN(C(=O)C2CCC(=O)N(Cc3cccc(C(F)(F)F)c3)C2)CC1 (stereo not drawn) | -1.97% (inactive) |  |
| CC(C)(C)c1ccc(C(=O)N2CCC(c3nc(-c4ccc(S(=O)(=O)N5CCCC5)cc4)no3)CC2)cc1 |  | 20.6 µM (active) |
| CCN1C(=O)[C@H]2[C@@H](c3ccc(C(F)(F)F)cc3)N[C@]3(CCCN(Cc4ccc(Br)cc4)C3=O)[C@H]2C1=O |  | 9.2 µM (active) |
| CCCCCC(=O)Nc1ccc2oc(-c3ccncc3)nc2c1 | -14.9% (inactive) |  |
| O=C(c1cc(-c2ccccc2O)on1)N1CCCC1 | -3.42% (inactive) |  |
| COc1ccc(Br)cc1C1CC(=O)Nc2c1c(C)nn2-c1nc(C)cc(C)n1 (stereo not drawn) |  | 18.4 µM (active) |
| CC(=O)c1ccccc1NC(=O)COC(=O)C1COc2ccccc2O1 (stereo not drawn) | -5.47% (inactive) |  |
| Cc1ccccc1NC(=O)NCc1ccco1 | 8.72% (inactive) |  |
| Cc1cc(NC(=O)COc2ccccc2C#N)no1 | 14.4% (inactive) |  |

| Compound | activity change, negative = growth inhibition | Potency |
| --- | --- | --- |
| CCOC(=O)c1ccc(NC(=O)c2csc3c2CCCCC3)cc1 |  | 14.6 µM (active) |
| c1ccc(-c2c[nH]c(-c3ccccc3)c2)cc1 | -2.86% (inactive) |  |
| CN(C)CC(O)COc1ccc(C(C)(C)c2ccc(OCC(O)CN(C)C)cc2)cc1 (stereo not drawn) |  | 17.8 µM (active) |
| CCOc1cccc2cc(C(=O)OCC(=O)Nc3c(C)cccc3CC)c(=O)oc12 | -14.4% (inactive) |  |
| C=CCn1c(COc2cccc3cccnc23)nnc1SCC(=O)OC | 1.72% (inactive) |  |
| CN1C(=O)c2ccccc2Sc2ccc(NC(=O)Cc3ccc(Cl)cc3)cc21 |  | 16.4 µM (active) |
| COc1cc(C2C(C(=O)c3ccc(C)o3)=C(O)C(=O)N2Cc2cccnc2)ccc1O (stereo not drawn) | -0.599% (inactive) |  |
| COc1ccc(NC(=O)C2COc3ccccc3O2)cc1 (stereo not drawn) | -5.89% (inactive) |  |
| Cc1ccc(CNC(=O)CCNS(=O)(=O)c2ccc(Br)s2)cc1 | -15.4% (inactive) |  |
| O=C(Nc1nc2ccc([N+](=O)[O-])cc2s1)c1ccncc1 | -13.7% (inactive) |  |
| CC(CN1CCOCC1)OC(=O)c1ccc(Cl)cc1Cl (stereo not drawn) | -0.492% (inactive) |  |
| O=c1cc(CO)oc(C(Nc2cccc([N+](=O)[O-])c2)c2ccccn2)c1O (stereo not drawn) | -2.19% (inactive) |  |
| O=C(OC1CC2CC1[C@H]1CCCCN1C2=O)N1CCOCC1 (stereo partly drawn) | -7.39% (inactive) |  |
| Cc1cc(OC(=O)c2ccc(OC(C)C)cc2)c([N+](=O)[O-])c(=O)[nH]1 | -21.1% (inactive) |  |
| O=C(NC(=O)N1CCSCC1)c1c(Cl)cccc1Cl | -12% (inactive) |  |
| NC(=O)Cc1nc2scc(-c3ccc(Cl)cc3)c2c(=O)[nH]1 | -7.87% (inactive) |  |
| COc1ccc(-n2c(C)nn(CC3CC3)c2=O)cc1 | 10.3% (inactive) |  |
| CCc1ccccc1N1CC(c2nc3ccccc3n2CCCCOc2ccccc2)CC1=O (stereo not drawn) | -19.2% (inactive) |  |
| Cc1ccc(OCC(=O)Nc2ccc(OCc3cc(=O)n4c(C)csc4n3)cc2)cc1C | -20.7% (inactive) |  |
| COC(=O)[C@H](Cc1ccccc1)NC(=O)Nc1ccc(OC)cc1 | -9.61% (inactive) |  |
| O=C(Nc1ccc2c(c1)OCCO2)C1CCCN(c2ncccn2)C1 (stereo not drawn) | -21.7% (inactive) |  |
| Cc1ccc2c(c1)N(C(=O)Nc1ccc(Br)cc1F)CCO2 | -14.3% (inactive) |  |
